MEKK3 PB1 HTS: MEKK3-MEK5 PB1 interaction, increase or decrease; bead-based flow cytometry, Alexa488-MEK5 binding to MEKK3; actives lie on both sides; 0 = blocked by unlabeled MEK5, 100 = vehicle; binding response (% of control), % at 10 µM; actives 1.4% (n = 290,000);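 active means binding response more than 3 SD above or below the average of its plate-row segment, actives on both sides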;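 further: Alexa488 bead fluorescence after subtracting the streptavidin-only scavenger bead signal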
GRK2 inh: human GRK2 inhibition via aptamer displacement; P25098; bead flow cytometry, FAM-aptamer displacement from GRK2; inhibition of aptamer binding, % at 10 µM; actives 0.59% (n = 330,000); AID 488847;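 active means inhibition of aptamer binding above 40%, roughly 3 SD of noise, on plates passing a quality check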;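 further: median bead fluorescence of bound FAM aptamer so fluorescent compounds give negative values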
MEKK2 WT-MEK5: raises or lowers MEK5 binding to wildtype human MEKK2 PB1 domain; bead flow cytometry, Alexa488-MEK5 binding to MEKK2 WT; actives lie on both sides; binding response (% of control), % at 10 µM; actives 1.1% (n = 290,000); in the data active means binding response below about 67% or above about 130%
MEKK2 mut-MEK5: signal of MEK5 binding to mutant human MEKK2 PB1 domain. AID 1530. actives 0.35% (n = 290,000). bead flow cytometry, Alexa488-MEK5 binding to MEKK2 mutant. percent response, % at 10 µM; in the data active means percent response above about 24%, passing the limit was not always enough
B2AR ag: activates human beta-2 adrenergic receptor causing internalization; Am2.2-beta2AR cells, FAP receptor internalization, flow cytometry; actives 0.43% (n = 340,000); response, % (test concentration not listed); P07550;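 active means response above a set limit, near 3 SD of response in nonfluorescent compounds, cut at about 42% in these data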
Target sequence (P07550 whole entry, looked up): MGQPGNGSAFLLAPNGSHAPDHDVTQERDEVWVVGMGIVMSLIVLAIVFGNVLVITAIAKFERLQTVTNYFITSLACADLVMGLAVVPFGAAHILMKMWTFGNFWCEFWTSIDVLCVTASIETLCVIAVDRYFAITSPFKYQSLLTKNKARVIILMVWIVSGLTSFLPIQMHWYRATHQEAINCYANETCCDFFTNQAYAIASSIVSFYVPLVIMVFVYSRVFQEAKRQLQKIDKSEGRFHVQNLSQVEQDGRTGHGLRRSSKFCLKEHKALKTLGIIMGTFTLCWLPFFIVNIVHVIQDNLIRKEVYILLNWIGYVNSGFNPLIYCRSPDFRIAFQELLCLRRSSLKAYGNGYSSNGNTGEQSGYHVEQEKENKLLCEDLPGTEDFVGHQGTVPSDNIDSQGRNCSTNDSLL
MEKK2wt confirm: raises or lowers MEK5 binding to wildtype human MEKK2, retest | shares compounds with MEKK3 PB1 HTS | bead flow cytometry, Alexa488-MEK5 binding to MEKK2 WT; actives lie on both sides | binding response (% of control), % at 10 µM | actives 2.4% (n = 5,900); in the data active means binding response below about 16% or above about 210%; inactive means in between
MEKK2mut-MEK5: signal of MEK5 binding to mutant human MEKK2, retest. percent response, % at 10 µM. shares compounds with MEKK3 PB1 HTS. bead flow cytometry, Alexa488-MEK5 binding to MEKK2 mutant. actives 2% (n = 5,900); in the data active means percent response mostly above about 71%, no sharp cut-off; inactive means mostly below about 38%;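 further: higher means compound restores mutant binding toward wildtype level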
MEKK3 confirm: confirmation of inhibitors of MEK5 binding to human MEKK3. shares compounds with MEKK3 PB1 HTS. bead flow cytometry, Alexa488-MEK5 binding to MEKK3; hits give low values. binding response (% of control), % at 10 µM. actives 1.8% (n = 5,900);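 active means binding response below 72% of control, or above a set upper limit, though filed actives all read lower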;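 further: 100% = DMSO only wells and 0% = binding blocked by excess unlabeled MEK5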
Starred values were filed as active, the others as inactive; nt = not tested or not shown; [ ] = another dose, or the depositor's remark. Shown are actives, neighbours in structure and some others; about 2.9% of the full set was active somewhere.

SMILES | MEKK3 PB1 HTS | GRK2 inh | MEKK2 WT-MEK5 | MEKK2 mut-MEK5 | B2AR ag | MEKK2wt confirm | MEKK2mut-MEK5 | MEKK3 confirm
CN(C)c1cccc(C(=O)OCCNC(=O)c2cccc(S(=O)(=O)N3CCOCC3)c2)c1 | 46*[inhibitor] | 5 | 52 | -12 | -5 | 104 | 3 | 102
CN(C)c1c2ccccc2nc2c(F)c(F)c(F)c(F)c12 | 101 | 0 | 94 | -3 | 31 | nt | nt | nt
Cc1cc(C)n(C(C)CNC(=O)c2ccc3c(c2)OCO3)n1 (configuration not stated) | 97 | 1 | 92 | -1 | 1 | nt | nt | nt
COc1ccc(-n2c(C)cc(-c3csc(N)n3)c2C)cc1 | 128* | 0 | 98 | 2 | 6 | 106 | 4 | 98
CCOC(=O)C1CCN(C(=O)Cc2ccc(OC)c(OC)c2)CC1 | 81*[inhibitor] | 4 | 91 | -11 | 2 | 103 | 0 | 104
O=C(CN1CCCc2ccccc21)N/N=C/c1ccccc1 | 96 | 0 | 103 | 9 | -8 | nt | nt | nt
Cc1cc(C)cc(NS(=O)(=O)c2ccc3[nH]cc(C(=O)N4CCc5ccccc54)c(=O)c3c2)c1 | 102 | 4 | 107 | -3 | 4 | nt | nt | nt
COC(=O)C1CCN(c2ccc([N+](=O)[O-])cc2)CC1 | 90 | 0 | 94 | -3 | 3 | nt | nt | nt
CCOC(=O)C(=O)N1CCN(c2ccccc2OC)CC1 | 71*[inhibitor] | 0 | 76 | -16 | 12 | 102 | 2 | 100
COc1ccc(-n2c(SCC(=O)Nc3ccccc3)nnc2-c2ccc(NS(=O)(=O)c3ccc(C)cc3)cc2)cc1 | 99 | 0 | 92 | 1 | 10 | nt | nt | nt
CCOC(=O)C1=C(O)/C(=C\c2ccc(CNS(=O)(=O)c3ccc(Br)cc3)o2)N=C1C | 103 | 5 | 99 | -1 | -11 | nt | nt | nt
COCCN(C(=O)COC(=O)C1CC1C)c1c(N)n(Cc2ccccc2)c(=O)[nH]c1=O (configuration not stated) | nt | 0 | nt | nt | -3 | nt | nt | nt
CC1=NOC(=O)/C1=C\c1ccc(-c2ccc(Cl)c(C(=O)O)c2)o1 | 101 | nt | 103 | 0 | 10 | nt | nt | nt
O=C(O)CC1(CC(=O)Nc2ccc3ccccc3c2)CCCCC1 | 1.0*[inhibitor] | 2 | -1.0*[inhibitor] | -9 | 0 | 100 | 3 | 105
O=C(Cn1ccc(NC(=O)OCc2ccccc2)nc1=O)NCCCn1ccnc1 | nt | 0 | nt | nt | -4 | nt | nt | nt
CC1CCCC(NC(=O)COC(=O)c2sc3ccccc3c2Cl)C1C (configuration not stated) | 135* | 2 | 110 | 1 | -5 | 99 | 0 | 100
COc1ccc(NC(=O)c2[nH]c(C)c(C(C)=O)c2C)cc1S(=O)(=O)N1CCOCC1 | 129* | 1 | 105 | 0 | -2 | 102 | -3 | 103
CN(C)S(=O)(=O)N1CCN(c2ccc([N+](=O)[O-])c(NC3CC3)c2)CC1 | 92 | 0 | 94 | -4 | -1 | nt | nt | nt
COC(=O)CSc1nnc(COc2cccc3ccccc23)o1 | 116 | 0 | 117 | 28* | 6 | 105 | 4 | 108
Cc1nc(N2CCN(C(=O)c3ccco3)CC2)c2c3c(sc2n1)CC(C)CC3 (configuration not stated) | 85 | 0 | 85 | -4 | -5 | nt | nt | nt
CCc1ccc(CN2C(=O)c3ccccc3C2C(=O)NC(C)CC)cc1 (configuration not stated) | 102 | 1 | 102 | 1 | -6 | nt | nt | nt
COc1ccc(-c2nsc(SCC(=O)NCC3CCCO3)n2)cc1 (configuration not stated) | 73*[inhibitor] | 0 | 81 | -3 | 0 | 100 | 1 | 101
Cc1oc2c(CN3CCOCC3)c(O)ccc2c(=O)c1-c1ccc(Cl)cc1 | 38*[inhibitor] | 0 | 44*[inhibitor] | -16 | -16 | 107 | 7 | 101
